# High-throughput results deposited in PubChem BioAssay by several laboratories.
# Shown are actives, neighbours in structure and some others; about 0.29% of the full set was active somewhere.
# Yp Topo-I inh = Y. pestis Topo-I inhibition via cleavage products. activity, % at 10 µM. hit rate 0.064% among 360,000. Y. pestis Topo-I cleavage product accumulation, plate reader. AID 504884; in the data active = activity above about 50%, passing the limit was not always enough
# BH1578 lux ind = inducers of Vibrio cholerae quorum light production without autoinducers; V. cholerae BH1578 lux reporter, luminescence, 6 h; activation, % at 18.7 µM; hit rate 0.16% among 350,000; AID 588436; in the data active = activation mostly above about 9.7%, no sharp cut-off
# Mtb hypoxia rep = reduces hypoxia-regulated biosensor signal in M. tuberculosis; M. tuberculosis hypoxia-regulated fluorescent reporter, fluorescence; fluorescence inhibition, % (no concentration beside the values); hit rate 0.1% among 300,000; in the data active = fluorescence inhibition mostly above about 23%, no sharp cut-off; inactive = mostly below about 17%
# * marks the source's active call; other numbers are inactive results; i = inactive; . = not tested or not shown; ! = a repeat was not active.
SMILES,Yp Topo-I inh,BH1578 lux ind,Mtb hypoxia rep
COc1cccc(C(=O)NNC(C)=CC(=O)C(F)(F)C(F)(F)C(F)(F)F)c1,.,.,0
Cc1ccc(NC(=O)CCc2ccc(C)o2)cc1,-3,0,-5
COc1ccc(C2=NS(=O)(=O)N(C)C(C(=O)Nc3ccc(F)cc3F)=C2)cc1,-1,0,8
O=C(c1cc2ccccc2cc1O)N1CCCC1,-1,-1,25
CN1CC2C3C(=O)N(Cc4ccccc4)C(=O)C3[C@](Cc3ccccc3)(C1=O)N2C(=O)c1ccc(C(C)(C)C)cc1 (some centres not stated),.,.,10
CCc1nc2scc(-c3ccccc3)c2c(=O)n1N,7,1,14
O=C(Nc1ccccc1)Nc1ccno1,4,i,95*
CCOC(=O)C1=C(N)N2C(=O)CSC2=C(C(=O)OC)C1,0,60*,4
CCOC(=O)c1c(C)c(C=NNc2ccccc2)n(C)c1C,.,.,-1
Cc1ccc(NC(=O)c2ccc(Nc3c([N+](=O)[O-])cc([N+](=O)[O-])cc3[N+](=O)[O-])cc2)cc1,6,0,46*
CCOC(=O)C1=C(COC(=O)c2ccc(OC)c(S(=O)(=O)N3CCOCC3)c2)NC(=O)NC1C (configuration not stated),1,-1,18*
O=C(c1cc(-c2ccccc2Cl)nc2ccc(Br)cc12)N1CCN(c2ccccn2)CC1,55*,i,-1
CC1CCN(c2ccc(NC(=O)c3ccc(Br)o3)cc2)CC1,-3,-1,8
Clc1ccc(COn2c(-c3ccccc3)nc3ccccc32)cc1,59*,3,24
O=C(NNC(=O)c1ccccc1-n1cccc1)c1ccc(Cl)nc1,0,-1,-5
O=C(O)CC1c2ccccc2S(=O)(=O)N1C1CCCC1 (configuration not stated),.,.,13
N#Cc1ccccc1OCC(=O)Nc1ccc2c(c1)OCO2,-2,0,.
O=C(CSc1ncc(-c2ccccc2)n1-c1ccccc1)NCc1ccco1,10,0,11
O=c1c2c(-c3ccc([N+](=O)[O-])cc3)csc2nc2n1CCC2,3,i,36*
O=C(CC1N=C2c3ccccc3N=C(SCc3ccc(F)cc3)N2C1=O)NCc1ccco1 (configuration not stated),0,17*,0
COc1ccc(CN(C)C(=O)c2cccc(S(=O)(=O)N3CCCc4ccccc43)c2)c(OC)c1OC,30,-1,28*
CSC(=NN(C)C(N)=O)c1ccccc1,.,.,-4
Cc1ccc(C=NNC(=O)c2cc(-c3cccnc3)nc3ccccc23)cc1,.,.,13
Cc1cc(C)n(CCC(=O)NN=Cc2ccc(Br)c([N+](=O)[O-])c2)n1,.,.,10
CNC(=O)c1sc(N2N=C3/C(=C\c4ccccc4)CCCC3C2c2ccccc2)nc1C (configuration not stated),8,-8,2
SMILES,Yp Topo-I inh,BH1578 lux ind,Mtb hypoxia rep
CCC(CC)NC(=O)c1ccc2c(c1)OCCO2,2,25*,2
NC(=S)NN=Cc1coc2ccccc2c1=O,.,.,0
COc1cccc(-c2c(-c3cc(OC)cc(OC)c3)n(C)c3ccc(-c4cnc(OC)nc4)cc23)c1,-3,i,15
CC1CCCC(=NNC(=S)Nc2ccccc2)C1 (configuration not stated),.,.,8
CSCCC(NC(=O)c1ccccc1Br)C(=O)NNC(=O)c1ccncc1 (configuration not stated),2,i,27*
CCCc1cc(C(=O)Nc2ccn(Cc3ccc(C)cc3)n2)no1,2,0,7
O=C(Nc1nnc(-c2ccc(Cl)cc2)o1)C1CCCCC1,3,0,-1
O=C(Nc1ccccc1OC(F)F)c1ccc(Br)o1,0,32*,.
COc1cccc2c1OC1(C)CC2/C(=C(\C)O)C(=O)N1 (configuration not stated),-4,i,-2
CCOC(=O)c1ccc(S(=O)(=O)N2CCN(c3ccccn3)CC2)cc1,-4,0,-3
O=C(Nc1ccc(S(=O)(=O)N2CCOCC2)cc1)c1cccs1,-1,-6,.
O=C(CCN1c2ccccc2Sc2ccccc21)OCC(=O)N1CCN(C(=O)c2ccco2)CC1,52*,.,.
COc1ccc(-c2nc(CSCC(=O)N3CCC4(CC3)OCCO4)c(C)o2)cc1OC,7,-1,-5
C(=NN1CCN(Cc2ccccc2)CC1)c1ccccc1,.,.,14
CCCS(=O)(=O)N1CCCC(C(=O)NCCCN(Cc2ccccc2)C(C)C)C1 (configuration not stated),-5,i,1
CC(=O)Nc1ccc2c(c1)OCCOCCOc1cc(NC(C)=O)ccc1OCCO2,2,i,15
COc1cc(NC(=S)NCCC(c2ccccc2)c2ccccc2)c(OC)cc1Cl,-2,-4,2
c1ccc(Cc2nn[nH]n2)cc1,2,.,7
Cc1cccc(C)c1OCc1cc(C(=O)N2CCC(C3CCCCC3)C2)no1 (configuration not stated),55*,0,6
CC1(C(=O)NS(=O)(=O)C2CC2)CCN(C(=O)COc2ccc(Cl)cc2Cl)C1 (configuration not stated),5,1,.
CCC(C)n1c(SC(C)C#N)nc2ccccc2c1=O (configuration not stated),5,-2,6
Cc1ccc(C)c(Cn2c(O)c(N=NC(=S)Nc3ccccc3F)c3ccccc32)c1,1,80*,-3
CCCC1CC(C(=O)NC(C(C)Cl)C2OC(SC)C(O)C(O)C2O)N(C)C1 (configuration not stated),5,-3,44*
COc1cc(=O)n(C)c2ccccc12,-1,21*,-1
CCN1C(=O)NC(c2ccco2)C(C(C)=O)=C1C (configuration not stated),.,.,7
SMILES,Yp Topo-I inh,BH1578 lux ind,Mtb hypoxia rep
C/C(C=NNC(=O)c1ccc(Cn2cc([N+](=O)[O-])cn2)o1)=C\c1ccccc1,.,.,-3
Cc1ccc2nc(Nc3nc(CSc4nnc(C)s4)cc(=O)[nH]3)nc(C)c2c1,58*,0,11
CCCc1nc2ccccc2c(=O)n1CC(=O)c1ccc(F)cc1,-1,-2,11
CCOC(=O)C1CCN(C(=O)c2cc(COc3ccc(F)cc3F)on2)CC1,22,i,11
CN(CCc1cn[nH]c1)C(=O)C1CCC(=O)N(CC2CCCCC2)C1 (configuration not stated),1,i,11
COc1ccc(CNC(=O)COC(=O)[C@H](Cc2ccccc2)NC(=O)c2cccs2)cc1,38,-3,6
OC[C@@H]1CN(Cc2ccco2)C[C@H](n2cnc3c(N4CCN(c5ccccc5)CC4)ncnc32)O1,14,i,.
O=C(O)C(=C1OC(=O)c2ccccc21)c1ccccc1,.,.,10
COc1cc(O)oc1C=Nc1ccc(Cl)cc1,-6,26*,4
CC(C)Cn1nc(C(=O)Nc2cccc(S(=O)(=O)N3CCCC3)c2)c2ccccc2c1=O,16,i,3
CC(C)(C)c1ccc(C(=O)NN=Cc2cccc(Cl)c2)cc1,.,.,4
CCOc1cc(C=NNC(=O)OC)ccc1OC(=O)c1ccco1,.,.,0
